Several values for one entry are separate records, joined by “and”; a condition that tells them apart may be missing. Equal entries are not always repeated. Records with an inconclusive call do not appear. Values without a mark were called inactive. Activity calls are given as the source filed them. The call rests on the fitted dose curve.
assay: qHTS assay to identify small molecule agonists of the progesterone receptor (PR) signaling pathway - cell viability counter screen (AID 1346799); settings: PR-UAS-bla HEK293T viability, CellTiter-Glo luminescence, 16 h; series mostly up to 92.4 µM; activity change, negative = cytotoxicity: at the top concentration; further: nearly all actives have a fitted effect of over 45% in size
Text: National Center for Advancing Translational Sciences [NCATS]
NIH Chemical Genomics Center [NCGC]
U.S. Environmental Protection Agency [EPA]
National Institutes of Environmental Health Sciences [NIEHS]
National Toxicology Program [NTP]
U.S. Food and Drug Administration [FDA]
Progesterone receptor (PR), a nuclear hormone receptor, plays an important role in development, metabolic homeostasis and reproduction. It is activated by the steroid hormone progesterone. Endocrine disrupting chemicals (EDCs) and their interactions with steroid hormone receptors like PR causes disruption of normal endocrine function. To identify the compounds that stimulate PR signaling, a PR-UAS-bla GripTite cell line i.e. PR-UAS-bla HEK293T (Invitrogen, Carlsbad, CA, USA) containing a beta-lactamase reporter gene under the control of an UAS response element was used to screen Tox21 10K compound library. The cytotoxicity of the Tox21 compound library against the PR-bla cell line was tested in parallel by measuring the cell viability using CellTiter-Glo assay in the same wells.
Tox21 Assay Protocol Summary:
PR-UAS-bla HEK293T cells were dispensed at 3,000 cells/5 uL of assay medium containing 2% charcoal stripped FBS per well into black wall/clear-bottom 1536-well plates using a Multidrop Combi (ThermoFisher Scientific, Waltham, MA) dispenser. After the assay plates were incubated at a 37C and 5% CO2 for 6 hr, 23 nL of compounds dissolved in DMSO, positive controls or DMSO only was transferred to the assay plate by a Pintool station (Kalypsys, San Diego, CA). The plates were incubated at 37C and 5% CO2 for 16 hr. Then 1 uL of LiveBLAzer B/G FRET substrate was added using a Flying Reagent Dispenser (FRD, Aurora Discovery, San Diego, CA), the plates were incubated at room temperature for 2 hours, and fluorescence intensity was measured by an Envision plate reader (PerkinElmer, Shelton, CT). For cell viability readout that measures cytotoxicity, 4 uL/well of CellTiter-Glo reagent was added into the assay plates using a FRD. After 30 min incubation at room temperature, the luminescence intensity in the plates was measured using a ViewLux (PerkinElmer) plate reader.
On the % scale 0 is the no-effect control and ±100 the full control effect; potency means the concentration at half of the fitted maximal effect.

Compound | activity change, negative = cytotoxicity | Potency
O=S(=O)(O)c1ccc(Nc2nc(Nc3ccc(/C=C/c4ccc(Nc5nc(Nc6ccc(S(=O)(=O)O)cc6)nc(N(CCO)CCO)n5)cc4S(=O)(=O)O)c(S(=O)(=O)O)c3)nc(N(CCO)CCO)n2)cc1 | 0.894% [at 42.5 µM] | –
C/C=C/C=C/COC(=O)C(C)C | -6.04% | –
CN1CCC[C@@H]1CCO[C@](C)(c1ccccc1)c1ccc(Cl)cc1 | – | 8.41 µM (active)
COc1c(C)c2c(c(O)c1C/C=C(\C)CCC(=O)OCCN1CCOCC1)C(=O)OC2 | – | 0.237 µM (active)
O=C1OC2(c3ccc(O)cc3Oc3cc(O)ccc32)c2ccc(N=C=S)cc21 | 0% | –
CCCCCCCC | -2.32% | –
CCCCCCCCCCCC(=O)OCC(C)OC(=O)CCCCC(=O)O (stereo not given) | -21.5% [at 42.5 µM] | –
Cc1cc(C(C)(C)C)c(O)c(C)c1Cn1c(=O)n(Cc2c(C)cc(C(C)(C)C)c(O)c2C)c(=O)n(Cc2c(C)cc(C(C)(C)C)c(O)c2C)c1=O | -12.8% | –
CCCCC(CC)COC(=O)CCCCC(=O)OCc1ccccc1 (stereo not given) | -2.27% | –
NC(=S)NC(N)=S | -4.35% | –
C=CCn1c(=O)n(CC=C)c(=O)n(CC=C)c1=O | 8.16% | –
CC(=O)CC(=O)Nc1ccc(S(=O)(=O)O)cc1 | -3.37% | –
CC(=O)OCC=C(C)C | 4.01% [at 42.5 µM] | –
C=Cc1ccccc1C=C | 0.335% [at 240 µM] | –
CN(C)C(=O)COC(=O)Cc1ccc(OC(=O)c2ccc(N=C(N)N)cc2)cc1 | 1.15% [at 42.5 µM] | –
Clc1nnc(Cl)c2ccccc12 | 23.9% | –
CCCCN(CCCC)CC(O)c1cc(Cl)cc2c1-c1ccc(Cl)cc1/C2=C/c1ccc(Cl)cc1 (stereo not given) | -16.4% [at 42.5 µM] | –
CC(C)(c1cc(Br)c(OCC(Br)CBr)c(Br)c1)c1cc(Br)c(OCC(Br)CBr)c(Br)c1 (stereo not given) | -1.09% [at 42.5 µM] | –
CCCC(=O)OCOC(=O)C1=C(C)NC(C)=C(C(=O)OC)C1c1cccc(Cl)c1Cl (stereo not given) | 5.11% [at 42.5 µM] | –
CC(C)(C)NSc1nc2ccccc2s1 | -0.445% | –

Compound | activity change, negative = cytotoxicity | Potency
Cc1ccc(C)cc1 | 8.23% | –
CC1(C)CC(O)CC(C)(C)N1 | 3.33% | –
CCCc1ccc(OCC(=O)N2CCN(C(=O)COc3ccc(CCC)cc3OC)CC2)c(OC)c1 | 8.6% [at 42.5 µM] | –
CC(CCc1ccccc1)NCC(O)c1ccc(O)c(C(N)=O)c1 (stereo not given) | 4.31% | –
CCCNCCC | 10.2% | –
Nc1nc(-c2ccccc2)cs1 | 24.8% | –
C=C(CC)C(=O)c1ccc(OCC(=O)O)c(Cl)c1Cl | 17.5% [at 42.5 µM] | –
OC1CCC(C2CCCCC2)CC1 (stereo not given) | 4.65% | –
CN1CCN2c3ccccc3Cc3ccccc3C2C1 (stereo not given) | 0.338% [at 42.5 µM] | –
c1ccc(SSc2ccccc2)cc1 | -12.7% | –
CN(C)c1ccc(C(=C2C=CC(=[N+](C)C)C=C2)c2ccc(N(C)C)cc2)cc1 | – | 27.2 µM (active) and 21.1 µM (active)
CC(=O)c1ccc(C(C)=O)cc1 | -1.24% | –
CC(C)NC[C@@H](O)COc1ccc(CC(N)=O)cc1 | 2.38% [at 42.5 µM] | –
CC(=O)[C@H]1CC[C@H]2[C@@H]3CCC4=CC(=O)CC[C@]4(C)[C@H]3CC[C@]12C | – | 60.8 µM (active)
C=CC(C)(CCC=C(C)C)OC=O (stereo not given) | -9.31% | –
CCO[Si](OCC)(OCC)OCC | -1.45% | –
CCN(CC)C(=O)c1cc(S(=O)(=O)Cc2ccccc2)c(N2CCC(c3ccccc3)CC2)cc1N(CC)CCN(C)C | – | 8.53 µM (active)
O=S(=O)(O)c1ccccc1/C=C/c1ccc(-c2ccc(/C=C/c3ccccc3S(=O)(=O)O)cc2)cc1 | -0.664% | –
Nc1nc(N)nc(-c2cc(Cl)ccc2Cl)n1 | -5.01% [at 42.5 µM] | –
CCC(CC)C(C)CCOC(C)=O (stereo not given) | -1.11% | –
